{
  "source": "PubChem BioAssay (NCI)",
  "test": "NCI Yeast Anticancer Drug Screen. Data for the rad50 strain (AID 155);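 further: 0% = growth of vehicle-only cultures of the same strain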",
  "details": "S. cerevisiae rad50 strain growth inhibition, hits give high values",
  "experimental": "Growth inhibition of yeast strains with defined genetic alterations is measured as a screen for potential anti-cancer activity. Selected strains with alterations in DNA damage repair or cell cycle control were exposed to compounds and growth inhibition was measured relative to vehicle treated controls. The strain used in this assay is rad50",
  "key": {"[1]": {"details": "at 5.0 µM (retest, dose inferred, filed as 0.5)"}, "[2]": {"details": "at 50.0 µM (retest, dose inferred, filed as 5.0)"}},
  "note": "The panel holds about 79,000 compounds, 15% with a hit somewhere; the sample as a whole holds those more often. Unmarked numbers belong to inactive results. Calls of active or inactive are those of the source. No stated cut-off is given here; in the data, active means growth inhibition above about 70%; inactive means the rest.",
  "data": [
    {"compound": "CCCCOc1ccc(CN2CCOC2=O)cc1", "values": [
      {"measurement": "growth inhibition", "setting": "[1]", "value": 3, "unit": "%"},
      {"measurement": "growth inhibition", "setting": "[2]", "value": 8, "unit": "%"},
      {"measurement": "growth inhibition", "setting": "at 50.0 µM", "value": 38.6, "unit": "%"}
    ]},
    {"compound": "CCN(CC)c1c(C(=O)/C=C/c2ccc(OC)cc2)c(-c2ccccc2)nn(C)c1=O", "values": [
      {"measurement": "growth inhibition", "setting": "[1]", "value": 17, "unit": "%"},
      {"measurement": "growth inhibition", "setting": "[2]", "value": 17, "unit": "%"},
      {"measurement": "growth inhibition", "setting": "at 50.0 µM", "value": "78.1% (active)"}
    ]},
    {"compound": "Cc1ccnc(NS(=O)(=O)c2ccc(N=Cc3c4ccccc4nc4cc(Cl)ccc34)cc2)n1", "values": [
      {"measurement": "growth inhibition", "setting": "[1]", "value": 58, "unit": "%"},
      {"measurement": "growth inhibition", "setting": "[2]", "value": 15, "unit": "%"},
      {"measurement": "growth inhibition", "setting": "at 50.0 µM", "value": "99.4% (active)"}
    ]},
    {"compound": "O=C(CCl)Oc1ccc(Sc2ccc(OC(=O)CCl)cc2)cc1", "values": [
      {"measurement": "growth inhibition", "setting": "[1]", "value": 6, "unit": "%"},
      {"measurement": "growth inhibition", "setting": "[2]", "value": "97% (active)"},
      {"measurement": "growth inhibition", "setting": "at 50.0 µM", "value": "98.7% (active)"}
    ]},
    {"compound": "COc1cccc2c1C(=O)c1c(O)c3c(c(O)c1C2=O)C[C@@](O)(/C(C)=N/NC(=O)c1ccc(Cl)c(Cl)c1)C[C@@H]3OC1CC(N)C(O)C(C)O1", "note": "(some centres not stated)", "values": [
      {"measurement": "growth inhibition", "setting": "[1]", "value": "89% (active)"},
      {"measurement": "growth inhibition", "setting": "[2]", "value": "99% (active)"},
      {"measurement": "growth inhibition", "setting": "at 50.0 µM", "value": 42, "unit": "%"}
    ]},
    {"compound": "C/C(=N\\Nc1ccccn1)c1ccccn1", "values": [
      {"measurement": "growth inhibition", "setting": "[1]", "value": 47, "unit": "%"},
      {"measurement": "growth inhibition", "setting": "[2]", "value": "98% (active)"},
      {"measurement": "growth inhibition", "setting": "at 50.0 µM", "value": "98.8% (active)"}
    ]},
    {"compound": "O=C1NC(=O)C(c2ccccc2)(c2ccccc2)C2CC3c4[nH]c5ccccc5c4CCN3CC12", "note": "(configuration not stated)", "values": [
      {"measurement": "growth inhibition", "setting": "[1]", "value": 5, "unit": "%"},
      {"measurement": "growth inhibition", "setting": "[2]", "value": 61, "unit": "%"},
      {"measurement": "growth inhibition", "setting": "at 50.0 µM", "value": 64.5, "unit": "%"}
    ]},
    {"compound": "O=C(Nc1c(Cl)cccc1Cl)Oc1c(Br)cc(Br)cc1Br", "values": [
      {"measurement": "growth inhibition", "setting": "[1]", "value": "77% (active)"},
      {"measurement": "growth inhibition", "setting": "[2]", "value": "96% (active)"},
      {"measurement": "growth inhibition", "setting": "at 50.0 µM", "value": "90.3% (active)"}
    ]},
    {"compound": "Cc1ccc(O)c(Cc2ccc(Cl)cc2)c1", "values": [
      {"measurement": "growth inhibition", "setting": "[1]", "value": -146, "unit": "%"},
      {"measurement": "growth inhibition", "setting": "[2]", "value": "97% (active)"},
      {"measurement": "growth inhibition", "setting": "at 50.0 µM", "value": "74.7% (active)"}
    ]},
    {"compound": "CCCCCCCCCCCCSCCCN", "values": [
      {"measurement": "growth inhibition", "setting": "[1]", "value": -6, "unit": "%"},
      {"measurement": "growth inhibition", "setting": "[2]", "value": "99% (active)"},
      {"measurement": "growth inhibition", "setting": "at 50.0 µM", "value": "99.2% (active)"}
    ]},
    {"compound": "NC(=O)C#CC#CC#CCO", "values": [
      {"measurement": "growth inhibition", "setting": "[1]", "value": 11, "unit": "%"},
      {"measurement": "growth inhibition", "setting": "[2]", "value": 62, "unit": "%"},
      {"measurement": "growth inhibition", "setting": "at 50.0 µM", "value": "92.8% (active)"}
    ]},
    {"compound": "O=C(C1=Cc2ccccc2OC1)N1CCN(c2cccc(Cl)c2)CC1", "values": [
      {"measurement": "growth inhibition", "setting": "[1]", "value": -1, "unit": "%"},
      {"measurement": "growth inhibition", "setting": "[2]", "value": "96% (active)"},
      {"measurement": "growth inhibition", "setting": "at 50.0 µM", "value": 49.3, "unit": "%"}
    ]},
    {"compound": "Cc1ccc(NCCNCCO)c2c(=O)c3ccccc3sc12", "values": [
      {"measurement": "growth inhibition", "setting": "[1]", "value": 27, "unit": "%"},
      {"measurement": "growth inhibition", "setting": "[2]", "value": "99% (active)"},
      {"measurement": "growth inhibition", "setting": "at 50.0 µM", "value": "99.5% (active)"}
    ]},
    {"compound": "N#Cc1ccc2nc3ccc(N)cc3nc2c1", "values": [
      {"measurement": "growth inhibition", "setting": "[1]", "value": -22, "unit": "%"},
      {"measurement": "growth inhibition", "setting": "[2]", "value": "96% (active)"},
      {"measurement": "growth inhibition", "setting": "at 50.0 µM", "value": "79.2% (active)"}
    ]}
  ]
}
